JMJD2A Tudor inh: JMJD2A Tudor domain (human) inhibition. AlphaScreen JMJD2A-Tudor / H3K4me3 peptide binding. Potency, µM (doses to about 114 µM), for inactives: at the highest dose activity change, negative = inhibition, hits mostly inhibitors. 390,000 tested, 4.4% active. AID 504339; note: % is set by controls: 0 for no effect and ±100 for the full control effect; nearly all actives have a fitted effect of over 50% in size
BAZ2B block: inhibitors of human BAZ2B bromodomain; Q9UIF8; AlphaScreen BAZ2B-H3K14Ac peptide displacement; Potency, µM (series often up to 114 µM), for the others: at the top dose activity change, negative = inhibition, most hits filed as inhibitors; 360,000 tested, 4.4% active; AID 504333; note: % is set by controls: 0 for no effect and ±100 for the full control effect; nearly all actives have a fitted effect of over 60% in size
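AlphaScreen displacement of biotin-H3(5-23)K14Ac peptide (50 nM final) from BAZ2B (50 nM final) in PBS pH 7.4, 0.01% Tween-20; complex preformed 30 min RT, then compounds (top 110 uM) 30 min RT, beads 20 min dark.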
HP1b chromo inh: blocks HP1-beta chromodomain binding to methylated histone tails; AlphaScreen HP1-beta / biotin-H3K9me3 peptide binding; Potency, µM (series often up to 114 µM), for the others: at the top dose activity change, negative = inhibition, most hits filed as inhibitors; 390,000 tested, 0.56% active; AID 540317; note: nearly all actives have a fitted effect of over 70% in size
Target sequence (P83916 whole entry, looked up): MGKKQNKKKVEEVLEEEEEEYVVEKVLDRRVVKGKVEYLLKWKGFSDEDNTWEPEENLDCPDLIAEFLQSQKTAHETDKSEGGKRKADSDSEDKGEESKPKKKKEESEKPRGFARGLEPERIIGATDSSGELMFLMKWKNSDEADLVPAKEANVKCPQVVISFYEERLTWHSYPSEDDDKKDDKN
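Compound inhibition of the preformed complex between 50 nM HP1-beta and 50 nM biotinylated H3K9me3 peptide was read by AlphaScreen. Buffer was PBS pH 7.4 with 0.01% Tween-20. Incubations ran 30 min at room temperature, with 10 ug/mL donor/acceptor beads.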
L3MBTL1 inh: blocks human L3MBTL1 | Q9Y468 | AlphaScreen L3MBTL1–H3K9me1 peptide binding | Potency, µM (highest dose often 57.1 µM), without a hit: top-dose activity, negative = inhibition, most hits filed as inhibitors | 230,000 tested, 0.66% active; note: % is set by controls: 0 for no effect and ±100 for the full control effect; nearly all actives have a fitted effect of over 60% in size
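Displacement of a biotinylated histone H3(1-15) peptide monomethylated at Lys9 (75 nM) from L3MBTL1 (50 nM) was measured by AlphaScreen after a 30 min room-temperature compound incubation; cefsulodin titration served as intraplate control.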
G9a block: G9a (human) methyltransferase inhibition; Q96KQ7; G9a H3K9 monomethylation, AlphaScreen, 2 h; Potency, µM (titrated, usually from 102 µM), inactives show top-dose activity, negative = inhibition, most hits filed as inhibitors; 350,000 tested, 8.8% active; AID 504332; note: % is set by controls: 0 for no effect and ±100 for the full control effect; nearly all actives have a fitted effect of over 75% in size
Target sequence (Q96KQ7 913-1193 limits assumed): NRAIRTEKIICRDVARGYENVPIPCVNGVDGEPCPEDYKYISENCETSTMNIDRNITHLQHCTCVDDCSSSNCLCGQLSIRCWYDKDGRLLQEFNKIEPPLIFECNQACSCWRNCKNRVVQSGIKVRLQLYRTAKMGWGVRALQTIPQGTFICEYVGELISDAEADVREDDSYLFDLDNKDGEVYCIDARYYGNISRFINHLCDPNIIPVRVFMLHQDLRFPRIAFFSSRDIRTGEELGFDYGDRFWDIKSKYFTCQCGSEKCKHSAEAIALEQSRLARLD
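Readings reflect AlphaScreen signal from monomethyl-H3K9 antibody detection. HMT at 20 nM; substrate b-H3K9 500 nM; cofactor SAM 20 uM; 2 h RT reaction; compounds tested as titrations in qHTS with 15 min preincubation.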
GLS inh: blocks human kidney-isoform glutaminase activity. O94925. GLS enzymatic activity, qHTS titration. 410,000 tested, 0.21% active. Potency, µM (doses to about 45.5 µM), for the others: at the top dose activity change, negative = inhibition, hits mostly inhibitors; note: % is set by controls: 0 for no effect and ±100 for the full control effect
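Human kidney-isoform GLS in 45 mM KH2PO4 pH 8.2, 0.02% Tween-20, with compound, started with 1mM L-Glutamine (added stock). Glutamate oxidase/HRP/Amplex red coupled fluorescence read at start and after 30 min at RT.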
An asterisk follows results filed as active; ? = inconclusive; . = not tested or not shown; ! = not active in a repeat; [ ] = another dose, or the depositor's remark. The list is not random: actives were taken first. Their share in the collection is about 10%. Calls come from the whole dose curve; as a rule, active = well fitted curve in the direction sought with a large enough effect; inconclusive = small, poorly fitted or top-dose-only effect, or another doubt; inactive = no such curve, though single readings can be large; an effect the other way counts as inactive or inconclusive. Potency is the fitted concentration of half-maximal effect.

SMILES | JMJD2A Tudor inh | BAZ2B block | HP1b chromo inh | L3MBTL1 inh | G9a block | GLS inh
COc1ccc(CCNC(=O)c2ccc3c(c2)nc2n3CCOC2)cc1OC | 11% | 2% | 29%[57 µM] | . | 9%[59 µM] | 2%
Cc1[nH]n(-c2ccccc2)c(=O)c1C(C[N+](=O)[O-])c1ccc(F)cc1 (stereo not given) | -32% | ? | 8% | -1% | 45µM* | 18%
COCCCn1c(O)c(/C=C2\N=C(C#N)C(=Nc3ccc(C)cc3)O2)sc1=S | ? | 10µM* | ? | -28% | ? | -10%
COc1cc2ccccc2cc1C(=O)N(CCN(C)C)c1nc2ccc(Br)cc2s1 | ? | ? | ? | . | 25µM* | 8%
CN1c2ccccc2-c2nc3ccccc3n2C1c1ccccn1 (stereo not given) | -24% | ? | 61% | 34% | 50µM* | 3%
Cc1cc(C)c(NC(=O)c2c(C)oc3c2C2=NCCN2C=N3)c(C)c1 | -25% | -10% | 21% | . | -14%[59 µM] | -22%
O=S(=O)(c1ccc2ccccc2c1)N1CCN(c2nc(-c3ccccc3)nc3ccccc23)CC1 | -8% | . | 2% | . | . | .
CCn1c(C)c(C)c2cc(C(=O)N3CCCC3)ccc21 | -24% | -36% | -1% | . | -4% | -6%
Cc1ccccc1Nc1c(-c2ccc(Cl)s2)nc2c(C)cccn12 | ? | ? | ? | . | -57%[59 µM] | -7%
CCCCN(CC)C(=O)C1CCCN(c2ncnc3c2nc2n3CCCCC2)C1 (stereo not given) | -13% | 2% | 10% | . | 5%[59 µM] | -3%
O=C1CC(Cc2ccccc2)C(=O)N1CCCn1ccnc1 (stereo not given) | . | 50µM* | . | 4% | ? | .
N#CC1=C(N)C(C#N)(C#N)C(c2cccnc2)C2CCCC=C12 (stereo not given) | . | -22% | . | -9% | 45µM* | .
CCCCC(CC)CNC(=O)CN1C(=O)CSc2ccc(S(=O)(=O)N3CCOCC3)cc21 (stereo not given) | -15% | 3% | 7% | . | 6%[59 µM] | 3%
Cc1ccc(C)c(N2CCN(CCCNC(=O)c3ccc4nc(N5CCCCC5)sc4c3)CC2)c1 | ? | ? | -11% | . | ? | 2%
C#CCOCCOCCOCCNc1nc(N2CCN(C(=O)Cn3cc(CCCCN)nn3)CC2)nc(N2CCN(C(=O)[C@H](C)n3cc(CCCN=C(N)N)nn3)CC2)n1 | . | ? | . | -12% | 28µM* | .
CCOP(=O)(OCC)C(C#N)=C1SCN(c2ccc(Cl)cc2)CS1 | 79µM* | 8% | -2% | -3% | ? | 51%
COc1ccc(-c2ncc(CN3CCN(CCC(C)C)C(CCO)C3)cn2)cc1 (stereo not given) | -25% | 7% | 18% | 4% | . | 3%
CC(C)c1nnc(NC(=O)c2sc3ccccc3c2Cl)s1 | 9% | 0% | -9% | -1% | 45µM* | -7%
O=C(O)c1cc([N+](=O)[O-])c(NCCC2=CCCCC2)c([N+](=O)[O-])c1 | -32% | -27% | -4% | . | 50µM* | 13%
CCOC(=O)Nc1ccc(S(=O)(=O)Nc2cc(C)on2)cc1 | -14% | 5% | 31% | -1% | 11%[12.7 µM] | -3%
O=C(O)CCCCN1C(=O)/C(=C\c2ccc(OCc3ccccc3)c(OCc3ccccc3)c2)SC1=S | 18µM* | 32µM* | ? | . | -22% | 10%
S=c1nc(-c2ccccc2Br)[nH][nH]1 | 0.79µM* | 12% | ? | -16% | 0.79µM* | 0%
O=c1[nH]c(CN2CCN(c3ccccc3Cl)CC2)nc2ccsc12 | -22% | -33% | 57% | 1% | ? | 6%
COc1ccc(NC(=O)c2[nH]nc3c2CSc2ccccc2-3)c(OC)c1 | -22% | -34% | 19% | . | -4%[59 µM] | 0%
Cc1ccc(C2CC(=O)N(Cc3ccccc3)c3c2c(C)nn3-c2nc(C)cc(C)n2)cc1 (stereo not given) | -16% | 5% | 22% | . | 6%[59 µM] | 1%
SMILES | JMJD2A Tudor inh | BAZ2B block | HP1b chromo inh | L3MBTL1 inh | G9a block | GLS inh
CCCSc1cc(NCCOC(C)=O)c([N+](=O)[O-])c2nonc12 | -18% | -20% | 12%[57 µM] | 3% | -28% | 1%
CCn1c(SCC(=O)N(C)CC(=O)Nc2cccc(OC)c2)nnc1-c1ccco1 | -15% | -1% | 11% | 3% | -30% | 17%
COc1ccc(/C=N/NC(=O)CCOc2ccccc2C)cc1OC | -6% | -31% | 27% | -12% | ? | 0%
O=C(CSc1nc2ccc(NC(=O)c3ccccc3C(=O)O)cc2s1)Nc1c(Cl)cccc1Cl | -26% | ? | -6% | . | 71µM* | 29%
Cc1ccc(OCC(=O)NNC(=O)c2cccnc2)cc1C | -11% | -7% | 48% | 6% | . | 6%
O=C(O)Cc1c[nH]c2cccc(O)c12 | 22µM* | 35µM* | 35µM* | 5.6µM* | -33%[12.7 µM] | ?
O=C(O)CCc1ccc(-c2ccccc2)n1-c1cccc(Br)c1 | ? | ? | -22% | . | 16µM* | 26%
N#CC1=C(N)N2C(=C(C#N)C1c1cccc(Br)c1)Nc1ccccc12 (stereo not given) | -10% | 3% | 49% | 2% | 10µM* | 14%
CC1CC(C)(C)NC(=S)O1 (stereo not given) | -8% | -7% | 2% | -3% | 79µM*! | 6%
O=C(CSc1nc2ccccc2c2nc(-c3ccccc3)nn12)Nc1ccc(F)cc1 | -22% | -5% | 42% | . | 9%[59 µM] | 1%
Cc1ccccc1-c1nc(NC(=O)CSc2ncnc3sc4c(c23)CCCC4)ns1 | -11% | 2% | 34% | . | 12%[59 µM] | 8%
COc1ccccc1CNc1ncnc2onc(-c3ccc(Cl)cc3)c12 | -1% | 4% | 55% | . | 9%[59 µM] | 2%
O=C(CSc1nnc(-c2cccs2)n1CC1CCCO1)c1cc2ccccc2o1 (stereo not given) | -30% | -30% | 19% | -6% | 45µM* | ?
O=[N+]([O-])c1cc([N+](=O)[O-])c2nonc2c1Nc1ccccc1O | -18% | -21% | 22% | . | ? | 27%
O=C(NCc1ccccn1)C(=O)C1C(=O)Nc2ccccc21 (stereo not given) | -4% | 79µM* | 32% | . | 50µM* | 22%
CCCOc1ccc(-c2cc(C(F)(F)F)c(C#N)c(SCCC(=O)O)n2)cc1 | 79µM* | ? | -17% | . | -6%[59 µM] | 7%
O=C(/C=C/c1ccccc1)OCCN=C1NS(=O)(=O)c2ccccc21 | -1% | -2% | 10% | . | 24% | 0%
Cc1nc(CSc2nnc(C)s2)cs1 | -2% | -10% | 59% | 1% | 45µM* | -2%
CCc1ccccc1NC(=O)CNC(=O)CCc1nc2sc3c(c2c(=O)[nH]1)CCCC3 | ? | 50µM* | -4% | ? | ? | 1%
Cc1cc(=O)[nH]c(/N=C(\N)Nc2cccc3ccccc23)n1 | ? | 56µM* | 15% | 6% | 79µM* | 13%
Cc1ccc(-n2nc(C)c3c2OC(N)=C(C#N)C3c2ccco2)cc1 (stereo not given) | 56µM* | 18µM* | 45µM* | ? | ? | 24%
Cc1cccc(-c2noc(-c3ccc(NCc4ccccc4)c([N+](=O)[O-])c3)n2)c1 | -15% | -5% | 20% | . | -25%[59 µM] | -4%
